# Tgondii IFNg: T. gondii growth inhibition under IFN-gamma | Toxoplasma gondii growth in IFN-gamma-treated host cells; stronger effect = lower value | activity change, negative = inhibition, % (test concentration not listed) | 69,000 tested, 3.8% active; in the data active = activity change below about -70%, passing the limit was not always enough;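 also: host cells are HeLa cells infected with Toxoplasma gondii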
# Active calls of the source: *; i = inactive. Shown is part of a subset that was picked to be rich in hits.
SMILES,Tgondii IFNg
CN(C)CCOCc1nnn2c1CN(S(=O)(=O)C1CC1)CCC2,2.7
Cc1c(-c2ccc(C(C)N3CCCCC3)cc2)c(=O)n(C)c(=O)n1C (stereo not given),-6.1
COC(=O)c1ccccc1N(C)C(=O)c1cc2cccnc2n(Cc2ccccc2)c1=O,-16.3
Cc1oc(-c2cccc(C(F)(F)F)c2)nc1CN1CCCC(C(N)=O)C1 (stereo not given),3.5
O=C1CC(c2ccc(O)cc2)Oc2cc(O)cc(O)c21 (stereo not given),66.7
COc1ccc(Nc2nccc(NCCO)n2)cc1,84.8
O=C(NC1CCC1)[C@H]1C[C@@H]2CN(C(=O)Nc3ccc(Cl)cc3)C[C@H]1O2,-7.3
COc1cccc(C2CCCCN2S(=O)(=O)c2cnn(C)c2C)c1 (stereo not given),-10.4
CCc1ccc(NC(=S)Nc2ccc(Cl)cc2C(=O)c2ccccc2)cc1,-95.9*
CS(=O)(=O)c1ccc(-c2ccccc2C(N)=O)cc1,3.2
Cc1ccc(-c2ncc(CN(Cc3ccccc3)Cc3cccc(C)n3)cn2)cc1,-78.9*
CC(C)(C)OC(=O)N1CCCC(c2ccnc3cc(-c4cccc(F)c4)nn23)C1 (stereo not given),21.3
COCC(=O)NCc1cc(=O)n2c(n1)CN(c1ncc(C)cn1)CCC2,-25.8
Cc1cccc(SC2CCN(C(=O)c3cn(-c4ccccc4)nn3)CC2)c1,-18.6
COc1nn(CC(=O)NC(Cc2ccsc2)c2cccnc2)c(=O)c2ccccc12 (stereo not given),-6.0
CCOc1cccc(C2c3[nH]c4ccccc4c3CCN2C(=O)COc2ccccc2)c1 (stereo not given),i
CCN1c2cc(C)ccc2-n2cccc2C12CCN(C(=O)c1ccccc1OC)CC2,-61.9
OC1(C(F)(F)F)CC(c2ccc3c(c2)Nc2ccccc2S3)=NN1 (stereo not given),-49.3
O=c1cc(Cn2ccnc2)nc2n1CCCN(Cc1ccoc1)C2,5.7
O=C(c1c(F)cccc1F)N1CCN(S(=O)(=O)c2cc3c4c(c2)CCC(=O)N4CCC3)CC1,-29.9
OC(c1cc(C(F)(F)F)nc2c(C(F)(F)F)cccc12)C1CCCCN1 (stereo not given),-80.2*
Cc1noc(C)c1CN1Cc2nccn2CC(CN2CCCC2=O)C1 (stereo not given),38.6
Cn1cnc(S(=O)(=O)N2CCC3(CC2)Nc2ccc(Cl)cc2-n2cccc23)c1,0.2
CC[C@H](C(=O)N1CCCC[C@H]1C(=O)O[C@H](CCc1ccc(OC)c(OC)c1)c1cccc(OCC(=O)NCCNC(=O)COc2cccc([C@@H](CCc3ccc(OC)c(OC)c3)OC(=O)[C@@H]3CCCCN3C(=O)[C@@H](CC)c3cc(OC)c(OC)c(OC)c3)c2)c1)c1cc(OC)c(OC)c(OC)c1,-71.7*
C=CCC(C)(C)CN1CCC(C(=O)N2CCCC2)CC1,-49.0
SMILES,Tgondii IFNg
COc1ccc(-c2nc(CNS(=O)(=O)c3ccc(F)cc3)c(C)o2)cc1,32.6
COc1cccc(CN2CCCC(c3ccc4c(NCc5cccc(C)n5)n[nH]c4n3)C2)c1 (stereo not given),-83.4*
Cc1oc(-c2ccc(NC(=O)Cc3ccc(Cl)cc3)cc2)nc1Cn1cccn1,-36.1
CCCc1nc(C(=O)NCc2cnn3ccccc23)cs1,233.4
Cc1nc(N2CCOCC2)nc2c1CCN(C(=O)C1(C#N)CC1)CC2,10.4
COc1ccccc1-c1noc(C2CCCN2C(=O)c2sc(C)nc2C)n1 (stereo not given),-35.0
CCCCOc1ccc(C(=O)NCCc2csc(-c3ccc(F)cc3)n2)cc1,-61.5
Cc1ccc(-c2noc(-c3c(O)c4cc(F)ccc4n(C)c3=O)n2)cc1C,-66.5
Cc1ccc(N2CC3(CCCCN3CC3CC3)CC2=O)cc1 (stereo not given),-19.7
Cn1ncc2c3ccccc3n(CC(=O)N3CCN(c4ncccn4)CC3)c2c1=O,130.2
COCc1nc(N(C)CCc2scnc2C)c2cnn(C)c2n1,-1.9
O=S(=O)(Nc1ccc(Oc2ncnc3cc(Cl)ccc23)nc1)c1cccs1,10.3
Cc1occc1C(=O)NN1CC(=O)N(c2ccccc2-c2ccccc2)C1=O,23.1
Cc1ccc(NC(=O)C(=O)N(C)Cc2snnc2C)c(C)c1,-1.2
Cc1cc(C)cc(NC(=O)c2cncc(NS(=O)(=O)c3ccc(Br)cc3)c2)c1,22.2
Cc1ccc(N=Nc2c(-c3ccccc3)[nH]n(C(N)=S)c2=O)cc1,-105.0*
C[C@@H]1CCCCO[C@@H](CN(C)Cc2ccc(Cl)c(Cl)c2)[C@@H](C)CN([C@H](C)CO)C(=O)c2cc(NS(=O)(=O)c3cccs3)ccc2O1,-44.6
O=C(O)COCC(=O)Nc1nnc(C(F)(F)F)s1,18.5
O=C(NCc1cccc(Cl)c1)c1c(O)c2cccnc2n(-c2cccc(F)c2)c1=O,71.7
OC(CN1CCN(c2ncccn2)CC1)c1ccc(F)cc1 (stereo not given),11.4
Cn1cccc1CNCCN1CCOCC1,-12.8
CCCCCCCCCCC[C@@H](C[C@@H]1OC(=O)[C@H]1CCCCCC)OC(=O)[C@H](CC(C)C)NC=O,-82.3*
N#Cc1cccc(CN2CCc3nc(N4CCOCC4)nc(NC4CC4)c3C2)c1,-57.8
Brc1ccc2[nH]c3c(c2c1)CCCC3NCc1ccccc1 (stereo not given),-98.5*
O=C(Cn1c(=O)cc(C(=O)N2CCCC2)c2ccccc21)Nc1cccc(Cl)c1,-7.0
SMILES,Tgondii IFNg
CC(=O)N1CCOC(Cc2cccc(C(F)(F)F)c2)C1 (stereo not given),-2.7
Cc1ccc(C)c(NC(=O)c2c(O)c3cccnc3n(-c3ccc(F)cc3)c2=O)c1,75.2
CC(C)Cc1cn(C2CCN(C3Cc4ccccc4C3)CC2)nn1,-7.6
Cc1cc(-c2ccnc3c2ccn3C)c(=O)[nH]c1C,-4.1
CC(C)(C)c1csc(NC(=O)Nc2ccc(Cl)cc2)n1,-102.6*
Cc1noc(C)c1NC(=O)Nc1ccc2c(c1)C(=O)N([C@@H](C)CO)C[C@@H](C)[C@@H](CN(C)S(=O)(=O)c1cccs1)OCCCC[C@H](C)O2,i
COc1cccc(CNC(=O)c2cc3c(s2)CCN3C(=O)c2ccccc2)c1,-100.0*
Cc1ccc(C(=O)NCCc2csc(-c3ccc(F)cc3)n2)cc1,-65.3
CN1CCCC2(CCN(Cc3ccccc3Cn3cccn3)C2)C1=O (stereo not given),8.6
COc1cccc(-c2nc3c(s2)CN(S(=O)(=O)c2cc(C)cc(C)c2)CC3)c1,-85.2*
CCCN1C(=O)CCc2cc(C(=O)N3CCOCC3)ccc21,-13.8
CCOc1ccc(NC(=O)Cn2ncc3c(N4CCC(C)CC4)ncnc32)cc1,-30.8
COCCCNC(=O)Cn1ncc2c(N3CCC(C)CC3)ncnc21,61.3
Cc1cc(CN(C)Cc2nc3ccccc3n2C(C)c2ccccc2)n[nH]1 (stereo not given),-79.2*
COCC1CN(Cc2ccc(C)o2)Cc2nccn2C1 (stereo not given),4.1
CCc1ccc(NC(=O)NCC(c2cccnc2)c2cn(C)c3ccccc23)cc1 (stereo not given),258.8
CN(C)C(=O)c1ccc2ncnc(N3CCCCC3)c2c1,-18.9
O=C(NCCc1csc(-c2ccc(F)cc2)n1)c1ccc(F)cc1,-79.0*
COc1ccccc1CN(CCCn1ccnc1)Cc1ccc(F)c(F)c1,-42.3
COc1ccc(CSc2nc(C)cc(C)c2C#N)cc1,-20.7
CCN1CCC2(CN(Cc3cccnc3)CC23CCN(Cc2ccco2)CC3)C1=O (stereo not given),2.6
C[C@@H]1CN([C@@H](C)CO)S(=O)(=O)c2ccc(C#CCC3CCCC3)cc2O[C@H]1CN(C)C(=O)c1cnccn1,-61.6
Cc1ccc(S(=O)(=O)Nc2ccc3c(c2)C(=O)N([C@H](C)CO)C[C@H](C)[C@@H](CN(C)S(=O)(=O)c2cccs2)OCCCC[C@H](C)O3)cc1,-121.9*
